Assay results reported in PubChem BioAssay (Tox21).
Inconclusive results are not listed. Active and inactive are the calls of the source. The call rests on the fitted dose curve; in most records, active means well fitted curve in the direction sought with a large enough effect in the repeat runs; inconclusive means weak or mixed curves; inactive means no such curve, though single readings can be large; an effect the other way counts as inactive or inconclusive.

How the values were obtained:
[1] = qHTS RealTime-Glo MT Cell Viability Assay in HepG2 cells - 24 hour (AID 1224867); further: nearly all actives have a fitted effect of over 50% in size
In short: (§1)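 HepG2 cells (600/well) were dispensed with RealTime-Glo reagents, incubated 5 h at 37 °C, then treated with compounds in DMSO for up to 40 h. Nonlytic NanoLuc luminescence reflecting viable cells was read at each stated time point.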

[2] = qHTS RealTime-Glo MT Cell Viability Assay in HEK293 cells - 32 hour (AID 1224868); further: top concentration of the series differs between compounds; nearly all actives have a fitted effect of over 50% in size
In short: (§2)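 HEK293 cells seeded with NanoLuc/prosubstrate reagent, rested 5 h at 37 C, then dosed and kept at 37 C up to 40 h. Nonlytic real-time luminescence from viable cells read at 0, 8, 16, 24, 32 and 40 h.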

[3] = qHTS RealTime-Glo MT Cell Viability Assay in HepG2 cells - 40 hour (AID 1224870); further: nearly all actives have a fitted effect of over 50% in size
In short: (§3)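 HepG2 cells mixed with RealTime-Glo MT reagents (NanoLuc plus cell-permeant prosubstrate) were seeded at 600 cells/well, incubated 5 h at 37 C/5% CO2, then pinned with compounds in DMSO; nonlytic luminescence tracked viability during 40 h treatment.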

[4] = qHTS RealTime-Glo MT Cell Viability Assay in HEK293 cells - 16 hour (AID 1224872); further: top concentration of the series differs between compounds; nearly all actives have a fitted effect of over 50% in size
In short: as §2

[5] = qHTS RealTime-Glo MT Cell Viability Assay in HepG2 cells - 8 hour (AID 1224873); further: nearly all actives have a fitted effect of over 55% in size
In short: as §3

[6] = qHTS RealTime-Glo MT Cell Viability Assay in HEK293 cells - 40 hour (AID 1224874); settings: RealTime-Glo luminescence; max response: active compounds read low; further: nearly all actives have a fitted effect of over 50% in size
In short: (§4)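 Luminescence, which tracks viable cell number through reduction of the prosubstrate to a NanoLuc substrate, was read over continuous 37 C culture. Cells (600/well) were premixed with reagent and rested 5 h before 23 nL of compound in DMSO was pinned.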

[7] = A CellTox Green Cytotoxicity Assay to monitor cytotoxicity in HepG2 cells - 16 hour (AID 1224876); further: nearly all actives have a fitted effect of over 45% in size; further: potency means the concentration at half of the fitted maximal effect
In short: (§5)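 Real-time cytotoxicity: fluorescence of a cell-impermeant cyanine dye binding DNA of dead HepG2 cells, measured repeatedly (0–40 h) during compound exposure at 37 C. Cells seeded 600/well with reagent, dosed after 5 h.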

[8] = A CellTox Green Cytotoxicity Assay to monitor cytotoxicity in HepG2 cells - 24 hour (AID 1224878); further: nearly all actives have a fitted effect of over 45% in size; further: potency means the concentration at half of the fitted maximal effect
In short: as §5

[9] = A CellTox Green Cytotoxicity Assay to monitor cytotoxicity in HepG2 cells - 40 hour (AID 1224879); further: nearly all actives have a fitted effect of over 40% in size; further: potency means the concentration at half of the fitted maximal effect
In short: as §5

[10] = qHTS RealTime-Glo MT Cell Viability Assay in HEK293 cells - 0 hour (AID 1224880); further: top concentration of the series differs between compounds; nearly all actives have a fitted effect of over 45% in size
In short: as §4

[11] = A CellTox Green Cytotoxicity Assay to monitor cytotoxicity in HepG2 cells - 0 hour (AID 1224882); further: nearly all actives have a fitted effect of over 35% in size; further: potency means the concentration at half of the fitted maximal effect
In short: as §5

[12] = A CellTox Green Cytotoxicity Assay to monitor cytotoxicity in HepG2 cells - 32 hour (AID 1224883); further: nearly all actives have a fitted effect of over 50% in size; further: potency means the concentration at half of the fitted maximal effect
In short: as §5

[13] = A CellTox Green Cytotoxicity Assay to monitor cytotoxicity in HEK293 cells - 8 hour (AID 1224884); further: nearly all actives have a fitted effect of over 35% in size; further: potency means the concentration at half of the fitted maximal effect
In short: (§6)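 Fluorescence from a DNA-binding dye excluded by viable cells was measured repeatedly in the same HEK293 wells (600 cells/well) during continuous compound exposure at 37 C. Each assay gives one read point: 0, 8, 16, 24, 32 or 40 h.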

[14] = qHTS RealTime-Glo MT Cell Viability Assay in HepG2 cells - 16 hour (AID 1224885); further: nearly all actives have a fitted effect of over 50% in size
In short: as §1

[15] = A CellTox Green Cytotoxicity Assay to monitor cytotoxicity in HEK293 cells - 0 hour (AID 1224869); further: nearly all actives have a fitted effect of over 50% in size; further: potency means the concentration at half of the fitted maximal effect
In short: as §6

[16] = A CellTox Green Cytotoxicity Assay to monitor cytotoxicity in HEK293 cells - 40 hour (AID 1224871); further: nearly all actives have a fitted effect of over 45% in size; further: potency means the concentration at half of the fitted maximal effect
In short: as §6

[17] = A CellTox Green Cytotoxicity Assay to monitor cytotoxicity in HEK293 cells - 24 hour (AID 1224875); further: nearly all actives have a fitted effect of over 45% in size; further: potency means the concentration at half of the fitted maximal effect; on activity change: series mostly up to about 77 µM
In short: as §6

[18] = qHTS RealTime-Glo MT Cell Viability Assay in HepG2 cells - 32 hour (AID 1224877); further: nearly all actives have a fitted effect of over 55% in size
In short: as §1

[19] = A CellTox Green Cytotoxicity Assay to monitor cytotoxicity in HEK293 cells - 32 hour (AID 1224881); further: nearly all actives have a fitted effect of over 40% in size; further: potency means the concentration at half of the fitted maximal effect
In short: as §6
On the % scale 0 is the no-effect control and ±100 the full control effect.

C=CCOc1cc(Cl)ccc1C(=O)NCCN(CC)CC
inactive: outcome [1] | Potency [2] | outcome [3] | Potency [4] | outcome [5] | max response [6] -13.3% | Potency [7] | Potency [8] | Potency [9] | outcome [10] | Potency [11] | Potency [12] | Potency [13] | outcome [14]

CCOC(=O)OCC/C(SC(=O)OCC)=C(\C)N(C=O)Cc1cnc(C)nc1N
inactive: Potency [2] | Potency [15] | Potency [16] | Potency [4] | outcome [5] | max response [6] 4.82% | Potency [17] | Potency [7] | outcome [18] | Potency [8] | Potency [9] | outcome [10] | Potency [19] | Potency [11] | Potency [12] | Potency [13] | outcome [14]

Cc1cccc(C(=O)O)c1[N+](=O)[O-]
inactive: Potency [2] | Potency [15] | outcome [3] | Potency [16] | Potency [4] | outcome [5] | max response [6] 0.185% | Potency [17] | Potency [7] | Potency [8] | Potency [9] | outcome [10] | Potency [19] | Potency [11] | Potency [12] | Potency [13] | outcome [14]

O=C(/C=C/c1ccccc1)NCCO
inactive: Potency [2] | outcome [3] | Potency [4] | outcome [5] | max response [6] -3.72% | outcome [18] | outcome [10] | outcome [14]
active: Potency [15] 9.52 µM | Potency [16] 7.56 µM | Potency [17] 6.01 µM | Potency [7] 9.52 µM | Potency [8] 6.74 µM | Potency [9] 6.01 µM | Potency [19] 6.74 µM | Potency [11] 6.01 µM | Potency [12] 8.49 µM | Potency [13] 9.52 µM

CCCCCCCCCCCCOC(C)=O
inactive: outcome [1] | Potency [15] | outcome [3] | Potency [16] | Potency [4] | outcome [5] | Potency [17] | Potency [7] | outcome [18] | Potency [8] | Potency [9] | outcome [10] | Potency [19] | Potency [11] | Potency [12] | Potency [13] | outcome [14]

O=C(O)Cc1cccc(-c2cc(CCCCCCc3ccc(O[C@H]4O[C@H](CO)[C@@H](O)[C@H](O)[C@@H]4O)c(-c4cccc(CC(=O)O)c4)c3)ccc2O[C@H]2O[C@H](CO)[C@@H](O)[C@H](O)[C@@H]2O)c1
inactive: activity change, negative = cytotoxic [2] 4.81% [at 0.29 µM] | cytotoxicity [15] 3% [at 0.29 µM] | activity change, negative = cytotoxic [3] -21.2% [at 0.29 µM] | activity change, negative = cytotoxicity [4] 3.33% [at 0.29 µM] | max response [6] -2.4% | activity change [17] -8.86% [at 0.29 µM, active compounds read high] | cytotoxicity increase [7] 15.1% [at 0.29 µM] | activity change, negative = cytotoxic [18] -9.69% [at 0.29 µM] | cytotoxicity [8] 15.2% [at 0.29 µM] | cytotoxicity increase [9] 20% [at 0.29 µM] | activity change, negative = cytotoxicity [10] 3.85% [at 0.29 µM] | cytotoxicity increase [19] -14.2% [at 0.29 µM] | cytotoxicity increase [13] -1.66% [at 0.29 µM] | activity change, negative = cytotoxic [14] 17.8% [at 0.29 µM]

Cc1nc2ccccc2c(=O)o1
inactive: Potency [2] | Potency [15] | outcome [3] | Potency [4] | max response [6] 5.55% | Potency [17] | Potency [7] | outcome [18] | Potency [8] | Potency [9] | outcome [10] | Potency [11] | Potency [12] | outcome [14]

CCNC(=O)/C=C/c1cccc(Br)c1
inactive: Potency [2] | outcome [3] | Potency [16] | Potency [4] | max response [6] 1.9% | Potency [17] | Potency [7] | outcome [18] | Potency [8] | Potency [9] | outcome [10] | Potency [19] | Potency [11] | Potency [12] | Potency [13]

CC(=O)OC(C(=O)c1ccccc1)c1ccccc1 (stereo not drawn)
inactive: Potency [15] | outcome [3] | Potency [16] | Potency [17] | outcome [18] | Potency [8] | Potency [9] | outcome [10] | Potency [19] | Potency [11] | Potency [12] | Potency [13] | outcome [14]

CC(=O)Nc1ncc([N+](=O)[O-])s1
inactive: outcome [1] | Potency [2] | outcome [3] | Potency [4] | outcome [5] | max response [6] 0.8% | Potency [17] | outcome [18] | Potency [8] | Potency [9] | outcome [10] | Potency [19] | Potency [12] | Potency [13]

CC1=NN(c2ccc(S(=O)(=O)O)cc2)C(=O)C1N=Nc1ccccc1 (stereo not drawn)
inactive: outcome [1] | Potency [15] | outcome [3] | Potency [16] | outcome [5] | Potency [17] | Potency [7] | outcome [18] | Potency [8] | Potency [9] | outcome [10] | Potency [19] | Potency [12] | Potency [13] | outcome [14]
